Source: PubChem
SMN2 splice enh = increases expression of the SMN2 splice variant. AID 1458. Potency, µM (highest dose often 46.1 µM), for inactives: top-dose activity change, positive = activation, usual class: activators. HEK293 SMN2-luciferase splicing reporter, luminescence, 30-36 h. 2.8% of 210,000 active; also: % of control where 0% means no effect; nearly all actives have a fitted effect of over 55% in size
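HEK293 cells carry an SMN2 minigene-luciferase reporter in which exon 7 inclusion puts luciferase in frame. Cells were seeded at 2000 cells/well, attached for 10-12 hours, then exposed to compounds for 30-36 hours at 37C before ONE-Glo luminescence.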
ELG1 genotoxic = inducers of genotoxicity in HEK293T ELG1-luciferase cells; HEK293T ELG1-luciferase reporter, luminescence, 16 h; Potency, µM (highest dose often 46 µM), inactives show at the top dose activity change, positive = activation, usual class: activators; 1.3% of 330,000 active; also: % of control where 0% means no effect; nearly all actives have a fitted effect of over 60% in size
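Genotoxic stress is detected as increased luminescence from luciferase-tagged ELG1 in HEK293T cells, measured with ONE-Glo after a 16 hr treatment at 37 °C.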
FLuc counter = firefly luciferase modulation, counter-screen for miR-21 project. P08659. purified FLuc, Km substrates, luminescence inhibition. Potency, µM (doses to about 57.5 µM), inactives show at the highest dose activity change, negative = inhibition, usual class: inhibitors. 6.9% of 360,000 active. AID 588342;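 also: plate controls were vehicle for no effect and reference inhibitor for full effect; nearly all actives have a fitted effect of over 55% in size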
Target sequence (P08659 whole entry, looked up): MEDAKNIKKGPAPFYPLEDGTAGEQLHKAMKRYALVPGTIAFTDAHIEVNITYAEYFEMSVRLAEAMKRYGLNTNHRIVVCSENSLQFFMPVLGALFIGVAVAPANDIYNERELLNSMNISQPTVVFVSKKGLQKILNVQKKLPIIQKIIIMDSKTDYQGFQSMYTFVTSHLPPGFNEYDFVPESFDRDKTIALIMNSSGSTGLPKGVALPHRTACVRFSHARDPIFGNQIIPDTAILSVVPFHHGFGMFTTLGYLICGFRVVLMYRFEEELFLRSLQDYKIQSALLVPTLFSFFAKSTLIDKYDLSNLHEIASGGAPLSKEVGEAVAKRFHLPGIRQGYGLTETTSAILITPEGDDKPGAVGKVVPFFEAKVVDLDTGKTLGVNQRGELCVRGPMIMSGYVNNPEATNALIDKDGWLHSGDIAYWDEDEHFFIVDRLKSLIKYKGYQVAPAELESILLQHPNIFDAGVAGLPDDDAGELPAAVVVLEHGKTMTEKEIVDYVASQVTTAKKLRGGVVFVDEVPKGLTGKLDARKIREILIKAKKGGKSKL
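Purified P. pyralis luciferase (10nM final) with 10uM D-luciferin and 10uM ATP (Km levels) in 50mM Tris acetate pH 7.5, 10mM Mg acetate, 0.01% Tween-20, 0.05% BSA; qHTS 6-point titration, ~60 µM downward; luminescence read.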
NPC1 prom act = activators of NPC1 promoter; Huh7 NPC1 promoter luciferase reporter, 24 h; Potency, µM (top dose mostly 9.22 µM), for inactives: at the highest dose activation, usual class: activators; 2.4% of 320,000 active; AID 485313; also: % of control where 0% means no effect; nearly all actives have a fitted effect of over 60% in size
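Luminescence from an NPC1 promoter-driven luciferase reporter in stably transfected Huh7 cells was measured after 24 h compound treatment at 37 °C, followed by 10 min ambient incubation with luciferase detection reagent.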
Rab9 promoter act = activators of Rab9 promoter; Potency, µM (doses to about 9.22 µM), without a hit: at the highest dose activation, negative = inhibition, hits mostly activators; 2.8% of 320,000 active; Huh7 Rab9 promoter-luciferase reporter, luminescence, 24 h; also: % of control where 0% means no effect; nearly all actives have a fitted effect of over 60% in size
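Stable Rab9-luc Huh7, 1500 cells/well, 2 h settle; cmpd in DMSO, 24 h, 37 °C/5% CO2; luciferase reagent 10 min RT; luminescence.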
ELG1 repair inh = ELG1-dependent DNA repair inhibition | HEK293T ELG1-luciferase reporter, luminescence, 16 h; DNA damage induced by 5-fluorouridine | Potency, µM (series often up to 46.1 µM), inactives show top-dose activity change, negative = inhibition, actives largely listed as inhibitors | 2.3% of 330,000 active | AID 504467; also: % is scaled to controls: 0 for no effect and ±100 for the full control effect; nearly all actives have a fitted effect of over 55% in size
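Reporter activity after DNA damage by 5-fluorouridine is monitored. Compound-treated cells incubate 16 hr at 37 °C, then ONE-Glo is added for 30 min before luminescence reading.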
Numbers without * were called inactive; ? = inconclusive; · = no result shown; [ ] = remark or other dose. Only some compounds are listed: those with a hit (about 9.3% of all), similar ones and a draw of the others. Calls follow the shape of the dose curve; as a rule, active = well fitted curve in the direction sought with a large enough effect; inconclusive = small, poorly fitted or top-dose-only effect, or another doubt; inactive = no such curve, though single readings can be large; an effect the other way counts as inactive or inconclusive. Potency is read from the fitted curve at half-maximal effect.

SMILES	SMN2 splice enh	ELG1 genotoxic	FLuc counter	NPC1 prom act	Rab9 promoter act	ELG1 repair inh
COc1ccc(NC(=O)CSc2nc3c([nH]c4ccccc43)c(=O)n2-c2ccccc2)c(OC)c1	·	·	0.9%	·	·	·
O=C(CCN1C(=O)/C(=C/c2ccc(Cl)cc2)SC1=S)Nc1ccc(C(=O)O)cc1	·	-0.1%	10.7µM*	-4.8%	0.3%	-14.2%
CN(C)c1ccc(/C=C/C(=O)c2cccc(Br)c2)cc1	-1.0%	2.1%	3.01µM*	23.2%	25.8%	15.5%
CCCN1Cc2cccc(C(=O)Nc3ccc4c(c3)OCCO4)c2C1=O	-0.8%	4.5%	15.1µM*	-3.1%	9.7%	-4.2%
CCOc1ccccc1NC(=O)c1oc2ccccc2c1NC(=O)C1CCCO1 (centres undefined)	-26.1%	-7.2%	-6.0%	1.0%	5.5%	7.3µM*
CCOCCCNS(=O)(=O)c1ccc(NC(=O)Cc2c(F)cccc2Cl)cc1	·	0.1%	-1.4%	-2.2%	0.5%	-1.6%
CC(=O)c1c(C)[nH]c(C(=O)Nc2cccc(C)c2C)c1C	·	-4.3%	-1.0%	-1.2%	0.0%	?
O=C(c1cc(-c2ccc(Cl)c(Cl)c2)on1)N1CCN(c2ccccc2)CC1	-1.8%	8.3%	?	-6.3%	0.7%	?
COc1ccc(C(=O)Nc2cccc(OCc3cc(=O)n4c5c(sc4n3)CCCC5)c2)cc1	0.4%	·	?	·	·	·
NC(=O)c1c(NC(=O)c2cccnc2Cl)sc2c1CCCC2	3.2%	8.3%	19µM*	-1.5%	-0.2%	?
COc1ccccc1C(=O)Nc1nnc(-c2ccccc2)s1	·	?	13.5µM*	?	16.7%	?
O=C(Nc1ccc(F)cc1)c1ccc2ncsc2c1	·	?	23.9µM*	2.24µM*	3.55µM*	?
CCc1nnc(NS(=O)(=O)c2ccc(NC(=S)NC(=O)/C=C/c3ccc(F)cc3)cc2)s1	-10.4%	-0.2%	-0.8%	-3.0%	1.3%	9.6%
COC(=O)c1cc(-c2ccc(Cl)cc2)c2c(=O)[nH]c(=O)n(C)c2n1	-3.3%	·	-1.3%	·	·	·
Cc1cc2ccccc2c(=O)[nH]1	13.6%	4.9%	0.9%	-4.0%	-2.8%[1.84 µM]	?
Cc1ccc(OCc2ccoc2C(=O)O)cc1C	3.3%	5.3%	19µM*	-0.3%	-3.2%	?
O=S(=O)(NCCC1=CCCCC1)c1c(Cl)cccc1Cl	·	3.2%	-15.6%	0.4%	-0.2%	15.4%
CC1CCC(NC(=O)COC(=O)c2cccnc2Cl)CC1 (centres undefined)	·	-0.9%	·	0.1%	10.8%	5.7%
N/C(=N\OC(=O)COc1ccc(Cl)cc1Br)c1cccnc1	-1.5%	-11.4%	2.69µM*	3.16µM*	3.98µM*	?
C=CCOC(=O)C1=C[C@H](c2coc3ccccc3c2=O)C[C@H](OCc2ccc(CO)cc2)O1	·	-7.1%	0.2%	3.5%	3.3%	8.2µM*
Cn1nc(C(F)(F)F)c(/C=N/OC(=O)c2ccccc2Cl)c1SCc1ccccc1Cl	-25.9%	-16.2%	-1.6%	-6.1%	-10.1%	13µM*
CC(C)(C)OC(=O)C[C@@H]1C/C=C\C[C@@H](CC(=O)NCCO)C(=O)N[C@H](Cc2ccccc2)COC1=O	·	0.5%	·	·	·	1.0%
Cc1ccc(C(=O)Nc2cccc(NC(=O)c3ccc(C)c([N+](=O)[O-])c3)n2)cc1[N+](=O)[O-]	·	-1.1%	-19.3%	-4.7%	-2.0%	?
Cc1ccnc(NC(=O)c2ccc(N3C(=O)CCC3=O)cc2)c1	8.5%	16.1%	19µM*	?	?	?
CCOC(=O)c1c(C)[nH]c(C(=O)OCC(=O)N2CCN(S(=O)(=O)c3ccc(C)cc3C)CC2)c1C	·	-5.9%	-0.1%	0.2%	-8.8%	12.6µM*
SMILES	SMN2 splice enh	ELG1 genotoxic	FLuc counter	NPC1 prom act	Rab9 promoter act	ELG1 repair inh
O=C(c1cc(-c2ccccc2Cl)on1)N1CCCC1	·	?	1.2µM*	?	?	?
COc1ccc(N2CC(C(=O)Nc3nnc(SCC(=O)NC4CCCC4)s3)CC2=O)cc1 (centres undefined)	·	6.3%	-0.9%	-0.1%	9.9%	-0.4%
Cc1ccc(-n2cnc3cc(C(=O)NCCC4=CCCCC4)ccc32)c(C)c1	·	·	-13.4%	·	·	·
Cc1c(Cl)cnc(NC(=O)CSc2nnc3ccccn23)c1Cl	?	18.4µM*	?	20.8%	?	?
Cc1ccc2c(CNCc3cccs3)c(C(=O)O)n(Cc3ccc(F)cc3)c2c1	·	·	-10.3%	·	·	·
CCCc1cc(C(=O)Nc2cc(C)on2)no1	5.4%	?	21.3µM*	2.3%	-5.2%	?
O=C(Nc1ncccc1O)c1ccc2ccccc2c1	·	-7.2%	1.4%	-2.7%	-6.9%	?
Cc1ccc(CNC(=O)C2CCC(CNS(=O)(=O)c3ccc(C)cc3)CC2)cc1 (centres undefined)	·	·	3.6%	·	·	·
COc1ccc(/C(CC2OC(=O)c3ccccc32)=N\NC(N)=O)cc1 (centres undefined)	-5.1%	0.3%	0.8%	-0.6%	-2.0%	12.3%
Clc1ccc(OCCSc2ncccn2)c(Br)c1	12.6µM*	2.06µM*	2.13µM*	1.41µM*	0.708µM*	?
Cn1c(=O)cc(C(=O)N/N=C/c2ccc(Cl)cc2)[nH]c1=O	·	-2.5%	12µM*	-3.4%	-4.9%	2.5%
CC1CCN(c2csc3ccc(F)cc3c2=O)CC1	·	·	6.01µM*	·	·	·
c1ccc2c(C3=NNC(=NC4CC4)SC3)c[nH]c2c1	2µM*	?	1.51µM*	?	0.631µM*	?
COCCNC(=O)c1ccc2c(c1)nc(C)n2-c1cccc(Cl)c1	·	4.2%	-1.0%	-4.4%	1.4%	-1.4%
CCc1ccc(NC(=O)CSc2nc(C)c(C(=O)Nc3ccc(Cl)cc3)c(-c3ccc(OC)cc3)c2C#N)cc1	-6.9%	·	2.2%	·	·	·
COc1ccc(Cl)cc1N(C)C(=O)C(=O)Nc1ccc2nc3n(c(=O)c2c1)CCCCC3	-0.4%	·	-1.2%	·	·	·
CCN(CC)c1ccc(/C=C2/C(=O)c3ccc(C(=O)O)cc3C2=O)cc1	-2.2%	?	0.477µM*	-1.5%	-6.0%	?
Nc1nc2ccccc2n1C(=O)c1ccco1	12.6µM*	?	10.7µM*	?	2.51µM*	?
Nc1nonc1C(=Nc1ccc(Br)cc1)NO	-33.1%	5.2%	4.8%	1.4%	-3.1%	14.8%
CC(C)NC(=O)CSc1ncccc1-c1nc2ccccc2[nH]1	·	9.5%	?	-1.2%	7.1%	?
